# Laboratory results published in paper PMC11062922 (Nature Chemical Biology, 2023).
# Read-outs that look alike come from different tables or passages of the source.
# Experiments:
# Set-up in all cases: species or system human, MV4-11 + K-562 + COLO205 + SK-N-BE2 + OVCAR-8
# ACAD11 = details: read-out: apparent Kd, n = 1
# AKT2 = details: read-out: apparent Kd, n = 1
# BTK = details: read-out: apparent Kd; compound concentrations:100 nM and 1000 nM (sheet 'Samples'); n = 1
# FLT3 = details: read-out: apparent Kd, n = 1
# CSK = details: read-out: apparent Kd; compound concentrations:100 nM and 1000 nM (sheet 'Samples'); n = 1
# EPHA1 = details: read-out: apparent Kd; compound concentrations:100 nM and 1000 nM (sheet 'Samples'); n = 1
# TNK2 = details: read-out: apparent Kd; compound concentrations:100 nM and 1000 nM (sheet 'Samples'); n = 1
# ZAK = details: read-out: apparent Kd; compound concentrations:100 nM and 1000 nM (sheet 'Samples'); n = 1
# GSK3A = details: read-out: apparent Kd, compound concentrations: 100 nM and 1000 nM (sheet 'Samples'), n = 1
# GSK3B = details: read-out: apparent Kd, compound concentrations: 100 nM and 1000 nM (sheet 'Samples'), n = 1
# EGFR = details: read-out: apparent Kd, n = 1
# FRK = details: read-out: apparent Kd; compound concentrations: 100 nM and 1000 nM (sheet 'Samples'), CATDS: 5.2265489654336902E-2; n = 1
# DDR1 = details: read-out: apparent Kd, n = 1
# DYRK1A = details: read-out: apparent Kd; compound concentrations:100 nM and 1000 nM (sheet 'Samples'); n = 1
# LYN = details: read-out: apparent Kd; compound concentrations: 100 nM and 1000 nM (sheet 'Samples'), CATDS: 3.75888213105793E-2; n = 1
# ACVR1B = details: read-out: apparent Kd, n = 1
# [1] = compound concentrations:100 nM and 1000 nM (sheet 'Samples')
structure (smiles),measurement,setting,value
Nc1nc(N)c2nc(-c3ccccc3)[nH]c2n1 [SKF-12778],potency estimated from few doses,ACAD11; [1],1290 nM
same,potency estimated from few doses,AKT2; [1],1570 nM
same,potency estimated from few doses,BTK,1330 nM
same,potency estimated from few doses,FLT3; [1],1070 nM
CC(C)c1nc(-c2ccc(F)c(NS(=O)(=O)c3c(F)cccc3F)c2)c(-c2ccnc(Nc3ccc(N4CCOCC4)nc3)n2)s1 [GSK1804250A],potency estimated from few doses,CSK,442 nM
same,potency estimated from few doses,EPHA1,548 nM
same,potency estimated from few doses,TNK2,232 nM
same,potency estimated from few doses,ZAK,1410 nM
COc1ccc(C2=C(c3cn(C)c4ccccc34)C(=O)NC2=O)cc1OC [RO3206363-000],potency estimated from few doses,"AKT2; compound concentrations: 100 nM and 1000 nM (sheet 'Samples'), CATDS: 8.3129465265060903E-2",149 nM
same,potency estimated from few doses,GSK3A; CATDS: 4.8098017287816999E-2,503 nM
same,potency estimated from few doses,GSK3B; CATDS: 4.2103313064090798E-2,722 nM
Cl.Fc1cccc(COc2ccc(Nc3ncnc4cc(-c5ccc[nH]5)sc34)cc2Cl)c1 [GW693881A],potency estimated from few doses,"EGFR; compound concentrations: 100 nM and 1000 nM (sheet 'Samples'), CATDS: 0.260445959414705",495 nM
Cn1cc(C2=C(c3cn(CCCCCO)c4ccccc34)C(=O)NC2=O)c2ccccc21 [RO0318053-000],potency estimated from few doses,GSK3A; CATDS: 0.11270550310053699,467 nM
same,potency estimated from few doses,GSK3B; CATDS: 0.11014328392113699,504 nM
COc1ccc(-c2ccncc2)cc1C(N)=O [GSK605714A],potency estimated from few doses,"ACAD11; compound concentrations: 100 nM and 1000 nM (sheet 'Samples'), CATDS: 0.66413142428119099",619 nM
O=C1Nc2ccc(F)cc2/C1=C/c1ccc[nH]1 [RO0272148-000],potency estimated from few doses,"FLT3; compound concentrations: 100 nM and 1000 nM (sheet 'Samples'), CATDS: 0.86450810261160804",98.5 nM
CS(=O)(=O)c1ccc(-c2nc3n(c2-c2ccncc2)CCC3)cc1 [SKF-105942],potency estimated from few doses,"AKT2; compound concentrations: 100 nM and 1000 nM (sheet 'Samples'), CATDS: 0.110414115877762",2470 nM
Nc1c(C(=O)c2ccccc2)cnn1-c1ccc(F)cc1 [RO1151246-000],potency estimated from few doses,AKT2; [1],1800 nM
Cc1[nH]nc2c1N=C(c1ccccc1Cl)c1cc([N+](=O)[O-])ccc1N2 [RO0274406-000],potency estimated from few doses,GSK3A; CATDS: 0.10002413728449901,504 nM
same,potency estimated from few doses,GSK3B; CATDS: 0.102894851356177,472 nM
COc1cc(N2CCN(C(C)C)CC2)ccc1Nc1nc(Nc2cccc(F)c2C(=O)O)c2cc[nH]c2n1 [GSK1819799A],potency estimated from few doses,"AKT2; compound concentrations: 100 nM and 1000 nM (sheet 'Samples'), CATDS: 4.3054850332127297E-2",1950 nM
same,potency estimated from few doses,FRK,1130 nM
Cc1ccc(-n2nc(C(C)(C)C)cc2NC(=O)Nc2ccc(OCCN3CCOCC3)cc2)cc1 [BIRB0876BS],potency estimated from few doses,DDR1; [1],607 nM
Cl.Oc1ccc2ncnc(Nc3ccc(OCc4ccccc4)cc3)c2c1 [GI262866A],potency estimated from few doses,EGFR; [1],106 nM
Cn1cc(C2=C(c3ccccc3[N+](=O)[O-])C(=O)NC2=O)c2ccccc21 [RO0317753-000],potency estimated from few doses,GSK3A; CATDS: 0.31381008714401198,26.1 nM
same,potency estimated from few doses,GSK3B; CATDS: 0.304149371612502,27.6 nM
Cn1cc(C2=C(c3cn(CCCN/C(N)=N/[N+](=O)[O-])c4ccccc34)C(=O)NC2=O)c2ccccc21 [RO0318161-000],potency estimated from few doses,GSK3A; CATDS: 0.30578210093767899,1280 nM
Fc1cccc(COc2ccc(Nc3ncncc3C#Cc3ccccc3)cc2Cl)c1 [GW651576X],potency estimated from few doses,"EGFR; compound concentrations: 100 nM and 1000 nM (sheet 'Samples'), CATDS: 8.85764063435832E-2",663 nM
CCS(=O)(=O)c1ccc(OC)c(Nc2ncc(-c3cccc(F)c3)o2)c1 [GW621970X_KCGS],potency estimated from few doses,DYRK1A,1660 nM
CC(=O)Nc1ccc2c(C3=C(c4cn(C)c5ccccc45)C(=O)NC3=O)cn(C)c2c1 [RO0317596-000],potency estimated from few doses,GSK3A; CATDS: 0.16934615909466,626 nM
same,potency estimated from few doses,GSK3B; CATDS: 0.12883781394947599,1100 nM
COc1cc2ncn(-c3cc(O[C@H](C)c4ccccc4Cl)c(C(N)=O)s3)c2cc1OC [GSK237701A],potency estimated from few doses,ACAD11; [1],756 nM
Clc1ccc(-c2nn3ncccc3c2-c2ccnc(Nc3ccccc3)n2)cc1 [GW829055X],potency estimated from few doses,"AKT2; compound concentrations: 100 nM and 1000 nM (sheet 'Samples'), CATDS: 4.03721310315426E-2",1150 nM
same,potency estimated from few doses,LYN,1350 nM
Fc1ccc(-c2ncn(C3CCNCC3)c2-c2ccnc(Oc3ccc4c(c3)OCO4)n2)cc1 [SB-250715],potency estimated from few doses,AKT2; [1],1360 nM
COc1ccc(-c2nn3ncccc3c2-c2ccnc(Nc3ccc4c(c3)OCCO4)n2)cc1 [GW827106X],potency estimated from few doses,"ACVR1B; compound concentrations: 100 nM and 1000 nM (sheet 'Samples'), CATDS: 6.5023219002079705E-2",849 nM
same,potency estimated from few doses,"DDR1; compound concentrations: 100 nM and 1000 nM (sheet 'Samples'), CATDS: 9.2725066561010094E-2",461 nM
Nc1nc(-c2ccccn2)c(-c2ccnc3ccccc23)s1 [GW548057X],potency estimated from few doses,ACVR1B; [1],76.2 nM
